Among the data in PubChem BioAssay (NCI) are growth values, retold here.

Common to all, as to assay: NCI-60 one-dose screen, 48 h (100 = growth as untreated, 0 = no growth, -100 = all killed)
Details in all cases: 10 µM unless noted

For test [1], the system named is NCI-H23 lung.
Test [2] concerns NCI-H226 lung.
The test system of test [3] is NCI-H322M lung.
Test [4] deals with HOP-62 NSCLC.
Test [5] has as its system NCI-H460 lung.
Test [6] relates to HOP-92 NSCLC.
For test [7], the system named is NCI-H522 lung.
In test [8] the test system is A549/ATCC NSCLC.
Test [9] has as its system 786-0 renal.
For test [10], the system named is COLO 205 colon.
Test [11] deals with DU-145 prostate.
Test [12] has as its system K-562 leukemia.
The test system of test [13] is MALME-3M melanoma.
Test [14] has as its system MDA-MB-231 breast.
Test [15] concerns RXF 393 renal.
Test [16] deals with SF-268 CNS.
The test system of test [17] is SF-295 CNS.
For test [18], the system named is SF-539 CNS.
The test system of test [19] is UACC-257 melanoma.
Test [20] relates to M14 melanoma.

“And” between values parts separate entries of the source, which are not always exact repeats. Identical values can stand only once. About 83,000 compounds went through this panel and 20% of them were active in at least one assay; those are over-represented in the sample as a whole.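 A percent growth of 40 corresponds to 60% growth inhibition; 0 means no net growth; -100 means all cells died. Active threshold: below 10.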 Unmarked numbers belong to inactive results. The source made the active and inactive calls.

With `N#CC(=S)Nc1ccc(Cl)c(Cl)c1`, the growth in [1] is 3.93% (active); in [2] it was 9.29% (active); in test [3], -3.76% (active); in [4], 24.3%; in test [5], 9.12% (active); in test [6] it was -15.6% (active). For the same compound, the growth in test [7] is -14% (active); in test [8], 15.6%; in [9] it was 14.2%; in [10], -22% (active); in test [11], 18.6%; in test [12], 16.1%. The growth in [13] is -13.4% (active); in test [14] it was -4.8% (active); in [15], 13%; in test [16] it was 11%; in test [17], -0.242% (active); in test [18], 8.61% (active). For the same compound, the growth was -6.42% (active) in test [19] and 26.1% in test [20].

As to `COC(=O)c1cc(C(=O)OC)cc([N+](=O)[O-])c1`, the growth in [1] is 105%; in [2] it was 108%; in [3] it was 117%; in test [4] it was 94.8%; in [5], 113%; in test [6] it was 105%. The growth in test [7] is 90.6%; in test [8], 87.7%; in test [9], 92.9%; in test [10] it was 101%; in [11], 113%; in [12], 99.7%. Moreover, the growth in test [13] is 113%; in test [14] it was 112%; in [15], 118%; in test [16] it was 108%; in [17] it was 111%; in test [18], 97.4%. Moreover, the growth is 82.7% in test [19] and 106% in test [20].

With `NNc1ncnc2cccc(Cl)c12`, the growth is 99.9% in [1]; 93.1% in test [2]; 101% in [3]; 95.3% in test [4]; 113% in [5]; 79.7% in test [6]. Further, the growth is 84.8% in test [7]; 81.1% in [8]; 105% in [9]; 104% in test [10]; 112% in test [11]; 99.4% in test [12]. In addition, the growth in [13] is 99%; in test [14], 105%; in [15], 103%; in test [16], 107%; in [17], 98.7%; in test [18] it was 97.2%. For the same compound, the figures for the growth in [19] and in test [20] were 88.2% and 104%, respectively.

Consider `O=C(Nc1ccccc1)OCC(CN1CCCCC1)OC(=O)Nc1ccccc1` (stereo not given), for which the growth in test [1] is 78.4% and 103%; in [2], 96.6% and 89.9%; in test [3], 81% and 92.2%; in test [4], 83.6% and 110%; in test [5], 106% and 105%; in test [6], 76.4%. Further, the growth in test [7] is 103%; in test [8], 94.1% and 94.4%; in test [9], 64% and 101%; in test [10], 98%; in test [11] it was 107%; in test [12], 89%. For the same compound, the growth in test [13] is 90.8% and 109%; in [14] it was 30.7% and 79.2%; in test [15] it was 60% and 86.8%; in [16] it was 79.2% and 94.7%; in test [17], 96.5% and 97.9%; in [18] it was 87.5% and 96.2%. Further, the growth is 93.7% and 93.2% in test [19]; 86.6% and 108% in test [20].

On to `OC(CC(c1ccccc1)c1cccc2ccccc12)(c1ccccc1)c1ccccc1` (stereo not given), for which the growth in test [1] is 76.2% and 71.1%; in [2] it was 77.9% and 79.1%; in test [3], 97.5% and 105%; in test [4] it was 94.6% and 97%; in test [5], 89.2% and 91.4%; in test [6], 49.5% and 58.4%. The growth is 47.9% and 62.7% in [7]; 73.7% and 79.1% in test [8]; 85.7% and 79.7% in [9]; 90.3% and 92.4% in test [10]; 108% and 103% in test [11]; 92.9% and 67.2% in test [12]. For the same compound, the growth is 101% and 104% in test [13]; 69.4% and 71.2% in test [14]; 92.7% and 86.7% in test [15]; 84.9% and 89.4% in test [16]; 80% and 81.3% in test [17]; 94.4% and 93.3% in [18]. Further, the growth in test [19] is 62.8% and 85.3%; in test [20], 72.1% and 77.2%.

Consider `O=C(O)C#Cc1ccc(Cl)cc1`, for which the growth in [1] is 109%; in test [2], 93.2%; in test [3] it was 111%; in [4] it was 89.3%; in test [5], 105%; in test [6], 97.8%. In addition, the growth is 87.2% in [7]; 87.2% in test [8]; 99.4% in [9]; 99.9% in [10]; 109% in [11]; 88.5% in test [12]. For the same compound, the growth in [13] was 104%; in test [14], 100%; in test [15], 108%; in test [16], 104%; in test [17], 99.7%; in [18], 102%. The growth in test [19] is 87.3%; in test [20] it was 98.2%.

On to `O=C(O)c1c2c(nc3ccccc13)Cc1ccccc1-2`, for which the growth is 96.7% and 95.7% in test [1]; 115% and 95% in test [2]; 119% and 87.4% in test [3]; 118% and 88.9% in test [4]; 105% and 102% in test [5]; 92.3% and 96.5% in [6]. In addition, the growth in test [7] is 113% and 104%; in test [8], 97.9% and 107%; in test [9], 108% and 101%; in [10] it was 109% and 107%; in test [11], 108% and 94.4%; in [12] it was 115% and 99.1%. The growth in test [13] was 105% and 86.8%; in [14], 107% and 102%; in test [15] it was 182% and 114%; in test [16], 95.4% and 86.9%; in test [17] it was 104% and 81.9%; in test [18], 116% and 91.4%. Moreover, the growth was 85.8% and 103% in test [19]; 91.5% and 96% in test [20].

On to `OCc1ccccc1F`, for which the growth is 88% in test [1]; 103% in test [2]; 105% in test [3]; 97.3% in [4]; 48.1% in test [5]; 106% in [6]. Further, the growth is 71.1% in [7]; 93.4% in test [8]; 101% in test [9]; 92.3% in [10]; 11.4% in test [11]; 106% in test [12]. The growth in test [13] is 134%; in [14], 86.3%; in test [15], 77.5%; in test [16] it was 95.8%; in test [17], 72%; in test [18], 101%. The values for the growth in test [19] and in test [20] were 107% and 90.8%, respectively.

As to `CC(C)=NOC(C)C(=O)O` (stereo not given), the growth in test [1] is 108%; in test [2] it was 104%; in test [3], 118%; in test [4] it was 110%; in [5], 107%; in test [6], 73%. Further, the growth in test [7] was 111%; in [8], 98.8%; in test [9], 97.8%; in [10] it was 111%; in test [11], 147%; in test [12], 76.5%. Besides, the growth in [13] was 112%; in [14], 99.8%; in test [15] it was 116%; in [16] it was 101%; in test [17], 93.1%; in test [18], 102%. For the same compound, the growth in [19] was 92.9%; in [20], 94.4%.

Consider `COc1ccc([N+](=O)[O-])cc1OC`, for which the growth in [1] was 98.5% and 106%; in test [2], 101% and 98.2%; in test [3] it was 105%; in [4] it was 98.2% and 109%; in [5], 102% and 111%; in test [6] it was 93.5% and 92.7%. The growth in [7] is 111% and 93.7%; in test [8], 93% and 92.9%; in test [9] it was 104% and 95%; in test [10] it was 112% and 115%; in test [11], 111% and 118%; in [12], 102% and 103%. Also, the growth in [13] was 117% and 104%; in test [14], 111% and 108%; in test [15], 114% and 104%; in test [16], 100% and 108%; in [17], 102% and 105%; in [18], 93.9% and 98%. The growth in test [19] is 90.1% and 95%; in test [20], 98.9% and 113%.

`CC1OS(=O)OC1C` (stereo not given): the growth was 101% and 95.8% in test [1]; 103% and 101% in [2]; 108% and 94% in [3]; 101% and 105% in test [4]; 104% and 102% in test [5]; 114% and 96.3% in test [6]. Also, the growth is 68.9% and 94.9% in test [7]; 97.9% and 104% in test [8]; 103% and 105% in test [9]; 112% and 102% in [10]; 113% and 102% in test [11]; 82.6% and 110% in [12]. Further, the growth in [13] is 107% and 91%; in [14], 109%; in test [15], 99.4% and 104%; in test [16], 110%; in test [17], 100%; in [18] it was 97.4% and 99.1%. The growth in test [19] is 99.8% and 94.2%; in test [20] it was 99.1% and 102%.

As to `O=C1C2=C(Nc3cc(Cl)ccc3N2)OC1c1c[nH]c2ccc(COc3ccccc3)cc12` (stereo not given), the growth in test [1] was 59.3%; in test [2] it was 2.7% (active); in test [3] it was 64.7%; in test [4], -14.7% (active); in [5], 59.7%; in test [6] it was 42.3%. In addition, the growth is 54.8% in [7]; 74.2% in test [8]; 38.8% in [9]; 111% in test [10]; 73.7% in test [11]; 79.7% in [12]. Moreover, the growth in test [13] is 74%; in [14], 59.5%; in test [15], 43.9%; in test [16] it was 30.4%; in [17], 33.5%; in [18] it was 53.8%. Also, the growth in test [19] is 80.3%; in [20], 94.2%.
